Among all 4,400 compounds or so, about 390 (8.9%) showed an effect of 50% or more. For the sample, strong results were picked, then their nearest neighbours and some compounds at random.

One may read the % inhibition as the change of the read-out against control, counted positive when it falls.

This assay has as its system Trypanosoma brucei. Description: DNDI: Inhibition of Human African Trypanosomiasis, SBRI 427, in vitro at 2 ug.mL-1. It counts as functional.
As for `CCOc1ccccc1-c1nc(CNC(C)c2ccc(C)cc2)co1` (stereo unspecified), the “% inhibition” value is reported as 15%.
For `Brc1ccccc1-c1nc(CNC2CCc3ccccc32)co1` (stereo unspecified), the “% inhibition” value is 7%.
Regarding `C#CC1(NCc2coc(-c3cccc(F)c3)n2)CCCCC1`, the “% inhibition” value stood at 18%.
In the case of `CCOc1ccccc1Oc1ncccc1/C(=N/O)NCCOC`, the “% inhibition” value is recorded as 13%.
`COc1ccc(CN/C(=N\O)c2cccnc2Oc2ccccc2OC(C)C)cc1`: the “% inhibition” value is reported as -18%.
As for `CCc1ccc(Oc2ncccc2/C(=N/O)NCc2ccccc2C)cc1`, the “% inhibition” value was determined as 99%.
The same measure for `Cc1ccc(CCNCc2coc(-c3ccc(Cl)cc3Cl)n2)cc1`: -7%; for `CCCN(CC1CC1)/C(=N\O)c1cccnc1Oc1ccccc1SC`: 30%; for `CCCCN(CCC#N)Cc1coc(-c2ccccc2C)n1`: -4%.
For the compound `c1coc(-c2nc(CNC3CCc4ccccc43)co2)c1` (stereo unspecified), the “% inhibition” value is given as 17%.
Consider `Cc1cc(C)cc(CN/C(=N\O)c2ccc(Oc3cc(C)cc(C)c3)nc2)c1`, for which the “% inhibition” value is -3%.
Consider `Cc1ccccc1-c1nc(CNCCC2=CCCCC2)co1`, for which the “% inhibition” value is given as 10%.
As for `O/N=C(/c1ccnc(Oc2cccc3ccccc23)c1)N1CCSC1`, the “% inhibition” value is 22%.
For `CCOc1ccc(Oc2cc(/C(=N/O)Nc3ccccc3)ccn2)cc1`, the “% inhibition” value was 24%.
With `NCCc1cn(Cc2coc(-c3ccc(Cl)cc3Cl)n2)cn1`, the “% inhibition” value was found to be 75%.
For the compound `CCOc1ccccc1-c1nc(CNc2ccccc2)co1`, the “% inhibition” value was 6%.
As to `CC(C)N/C(=N\O)c1cccnc1Oc1ccc2ccccc2c1`, the “% inhibition” value is 21%.
On to `Cc1ccc(/C(=N/O)N2Cc3ccccc3C2)c(Oc2cccc(C(C)C)c2)n1`, for which the “% inhibition” value is given as 0%.
For `CSc1ccc(Oc2cc(/C(=N/O)NCc3ccncc3)ccn2)cc1`, the “% inhibition” value is recorded as 9%.
In the case of `Brc1ccccc1-c1nc(CNCCN2CCCCC2)co1`, the “% inhibition” value was determined as -1%.
For the compound `O/N=C(/c1ccc(Oc2cccc3c2CCCC3)nc1)N1CCSCC1`, the “% inhibition” value amounted to 21%.
The same measure for `CSCCN/C(=N\O)c1ccnc(Oc2ccc(F)c(Cl)c2)c1`: 5%; for `O/N=C(/c1cccnc1Oc1ccccc1Cl)N1CCN(C2CCCC2)CC1`: -2%; for `CSc1ccc(Oc2nc(C)ccc2/C(=N/O)N(C)Cc2ccco2)cc1C`: 12%.
Turning to `Cc1ccc(/C(=N/O)N(C)Cc2ccco2)c(Oc2cc(Cl)ccc2Cl)n1`, the “% inhibition” value worked out at 13%.
Take `O/N=C(\NCC1CC1)c1cccnc1Oc1ccc(F)cc1`: the “% inhibition” value was found to be 97%.
Consider `Cc1cccc(-c2nc(CN3CCN(c4ccc(F)cc4)CC3)co2)c1`, for which the “% inhibition” value came out at 18%.
Consider `COc1cccc(Oc2ccc(/C(=N/O)N3CCSC3)cn2)c1`, for which the “% inhibition” value is listed as 6%.
With `CC1CCC(N/C(=N\O)c2ccc(Oc3cccc4ccccc34)nc2)CC1` (stereo unspecified), the “% inhibition” value was 19%.
For `O/N=C(/c1cccnc1OCc1ccccc1)N1CCSCC1`, the “% inhibition” value was 13%.
As for `CSc1ccc(Oc2nc(C)ccc2/C(=N/O)NC2CCCC2)cc1C`, the “% inhibition” value is recorded as 88%.
The value for `Cc1ccc(-c2nc(CN(c3ccccc3)C(C)C)co2)cc1` was 23%.
Regarding `Cc1ccc(/C(=N/O)N2CCCCC2)c(Oc2ccc(-n3ccnc3)cc2)n1`, the “% inhibition” value is recorded as 12%.
The same measure for `COc1cc(C)ccc1Oc1nc(C)ccc1/C(=N/O)N1CCCC1`: 13%; for `Cc1ccc(Oc2ccc(/C(=N/O)NCc3cccs3)cn2)c(C)c1`: 21%; for `Cc1cn(Cc2coc(-c3cccc4ccccc34)n2)cn1`: 1%.
With `CCN(Cc1ccccc1)Cc1coc(-c2cccc(F)c2)n1`, the “% inhibition” value turned out to be 14%.
On to `Cc1ccc(Oc2ncccc2/C(N)=N/O)cc1`, for which the “% inhibition” value amounted to 21%.
For the compound `Fc1cccc(-c2nc(CNC3CCc4ccccc43)co2)c1` (stereo unspecified), the “% inhibition” value came out at 13%.
As for `COc1ccccc1CCNCc1coc(-c2cccc3ccccc23)n1`, the “% inhibition” value was 43%.
As for `COc1cccc(-c2nc(CN(C)C(C)(C)C)co2)c1`, the “% inhibition” value was determined as 31%.
`Cc1ccc(-c2nc(CN3CC[C@@H]4CCCC[C@@H]4C3)co2)cc1`: the “% inhibition” value is recorded as -5%.
On to `CCN(CC)CCCNCc1coc(-c2ccc(F)cc2)n1`, for which the “% inhibition” value stood at -8%.
For the compound `CCOc1ccc(-c2nc(CNC3CCCCCC3)co2)cc1`, the “% inhibition” value amounted to 20%.
In the case of `FC(F)(F)c1ccc(-c2nc(CN3CCC4(CC3)OCCO4)co2)cc1`, the “% inhibition” value is listed as -8%.
As to `O/N=C(\NC1CCCC1)c1ccc(Oc2cc(Cl)ccc2Cl)nc1`, the “% inhibition” value amounted to 99%.
On to `Fc1ccc(N2CCN(Cc3coc(-c4ccccc4Br)n3)CC2)cc1`, for which the “% inhibition” value was found to be -6%.
Turning to `Cc1ccc2cccc(Oc3ccc(/C(=N/O)n4cccn4)cn3)c2n1`, the “% inhibition” value is recorded as 4%.
The value for `Nc1cc(-c2ccccc2)n(Cc2coc(-c3ccc(OC(F)(F)F)cc3)n2)n1` was -3%.
With `Cc1ccc2cccc(Oc3cc(/C(=N/O)NCc4c(F)cccc4F)ccn3)c2n1`, the “% inhibition” value was determined as 17%.
As for `c1csc(-c2nc(CNC34C[C@H]5C[C@@H](C3)C[C@@H](C4)C5)co2)c1`, the “% inhibition” value was determined as 25%.
In the case of `COc1cccc(CN/C(=N\O)c2ccnc(Oc3cccc4cccnc34)c2)c1`, the “% inhibition” value was found to be 35%.
Turning to `Cc1ccc(/C(N)=N/O)c(Oc2cccc(C(C)C)c2)n1`, the “% inhibition” value is reported as 57%.
Take `CC1CC(NCc2coc(-c3ccc(C(F)(F)F)cc3)n2)CC(C)(C)C1` (stereo unspecified): the “% inhibition” value is recorded as 98%.
Turning to `C=CCN(C)Cc1coc(-c2cccc(OC)c2)n1`, the “% inhibition” value stood at 27%.
Regarding `CCC(CC)N/C(=N\O)c1ccc(C)nc1Oc1cccc(C(C)C)c1`, the “% inhibition” value was 6%.
As for `O/N=C(\NCCN1CCOCC1)c1ccc(Oc2cccc3cccnc23)nc1`, the “% inhibition” value is on record as 9%.
`CCOc1ccccc1-c1nc(CN(C)Cc2ccccc2)co1`: the “% inhibition” value stood at 4%.
Regarding `Cc1ncn(Cc2coc(-c3ccc(Br)cc3)n2)c1C=O`, the “% inhibition” value is 10%.
The value for `COCC(C)N/C(=N\O)c1ccc(C)nc1OCc1ccccc1C` (stereo unspecified) was 8%; that for `CC1CC(N/C(=N\O)c2cccnc2Oc2ccc(F)c(Cl)c2)CC(C)(C)C1` (stereo unspecified) was 100%.
With `O/N=C(\NCc1cccnc1)c1cccnc1Oc1ccc(Cl)cc1`, the “% inhibition” value amounted to 4%.
Regarding `N#CCCN(Cc1coc(-c2ccc(Cl)cc2Cl)n1)C1CCCCC1`, the “% inhibition” value is given as 3%.
`CC(CCc1ccccc1)NCc1coc(-c2ccc(F)cc2)n1` (stereo unspecified): the “% inhibition” value is given as 17%.
On to `COc1cc(CNCc2coc(-c3ccc(C(F)(F)F)cc3)n2)cc(OC)c1`, for which the “% inhibition” value was -1%.
Consider `CCCCN(CC)Cc1coc(-c2cccc(OC)c2)n1`, for which the “% inhibition” value is on record as -18%.
Take `CCOc1ccccc1-c1nc(CNCCC2=CCCCC2)co1`: the “% inhibition” value is listed as 53%.
The same measure for `O/N=C(\NC1CCCC1)c1cccnc1OCc1ccccc1`: 53%; for `COCCN(/C(=N\O)c1ccc(Oc2ccc3oc4ccccc4c3c2)nc1)C(C)C`: 7%.
Turning to `CSc1ccccc1Oc1ncccc1/C(=N/O)NC1CCCC1`, the “% inhibition” value amounted to 99%.
The value for `COc1ccc(CN/C(=N\O)c2ccc(C)nc2Oc2ccc(F)cc2)cc1` was 30%; that for `Brc1ccc(-c2nc(CNCc3cccnc3)co2)cc1` was -36%; that for `COc1ccc(Oc2cc(/C(=N/O)NCc3ccccc3C)ccn2)cc1` was 21%.
On to `Oc1ccc(-c2nc(CNCc3ccccc3)co2)cc1`, for which the “% inhibition” value is 1%.
`NCCc1cn(Cc2coc(-c3ccccc3F)n2)cn1`: the “% inhibition” value is reported as 40%.
The value for `Cc1ccccc1-c1nc(CN(CCC#N)Cc2ccccc2)co1` was -5%; that for `CN(/C(=N\O)c1ccc(Oc2cccc3ccccc23)nc1)C1CCCCC1` was 25%; that for `CCN(/C(=N\O)c1cccnc1Oc1ccc2c(c1)CCCC2)C(C)C` was 3%.
As to `COc1ccc(-c2nc(CN(C)C3CCN(Cc4ccccc4)C3)co2)cc1` (stereo unspecified), the “% inhibition” value was found to be -9%.
On to `CC(C)(C)COc1ncccc1/C(=N/O)n1ccnc1`, for which the “% inhibition” value was determined as 30%.
Consider `Cc1cc(C)cc(Oc2nc(C)ccc2/C(=N/O)NCC2CCCCC2)c1`, for which the “% inhibition” value amounted to 14%.
With `CCN(Cc1coc(-c2cccc(OC)c2)n1)c1cccc(C)c1`, the “% inhibition” value stood at -18%.
`CC1CC(C)CN(/C(=N\O)c2ccnc(Oc3ccc(F)c(F)c3)c2)C1` (stereo unspecified): the “% inhibition” value is listed as 5%.
With `Cc1ccc(Oc2ncccc2/C(=N/O)N2CCC3CCCCC3C2)c2c1CCC2` (stereo unspecified), the “% inhibition” value is recorded as -7%.
On to `Fc1ccc(-c2nc(CNCc3ccccc3C(F)(F)F)co2)cc1`, for which the “% inhibition” value was 18%.
As to `CCOc1ccc(-c2nc(CN(CC)C(C)(C)C)co2)cc1`, the “% inhibition” value is given as 6%.
In the case of `Cc1ccc(Oc2ccc(/C(=N/O)NCc3c(F)cccc3F)cn2)c(C)c1`, the “% inhibition” value was determined as 16%.
The same measure for `Cc1ccc(/C(=N/O)NCC2CC2)c(Oc2ccc3ccccc3c2)n1`: 17%; for `CC(C)COc1ncccc1/C(=N/O)NC1CC(C)CC(C)(C)C1` (stereo unspecified): -8%.
In the case of `FC(F)(F)c1ccc(-c2nc(CNCc3ccccc3C(F)(F)F)co2)cc1`, the “% inhibition” value was 0%.
`O/N=C(\NCc1cccnc1)c1ccc(Oc2ccc3oc4ccccc4c3c2)nc1`: the “% inhibition” value came out at 84%.
As for `Cc1ccc([C@@H](C)NCc2coc(-c3ccc(O)cc3)n2)cc1`, the “% inhibition” value is reported as 46%.
The value for `COc1cc(C)ccc1Oc1nc(C)ccc1/C(=N/O)NCc1c(F)cccc1F` was 95%; that for `COc1cccc(CN/C(=N\O)c2ccnc(Oc3cc(Cl)ccc3Cl)c2)c1` was 11%.
Consider `COCC(C)N/C(=N\O)c1ccnc(Oc2ccc(Cl)cc2)c1` (stereo unspecified), for which the “% inhibition” value is on record as 99%.
For `CC1CC(C)CN(/C(=N\O)c2cccnc2Oc2c(F)cccc2F)C1` (stereo unspecified), the “% inhibition” value was determined as 28%.
In the case of `Cc1cn(/C(=N\O)c2cccnc2Oc2c(F)cccc2F)cn1`, the “% inhibition” value turned out to be -7%.
`c1coc(-c2nc(CN3CCCc4ccccc43)co2)c1`: the “% inhibition” value is given as 18%.
Consider `CC1CC(C)CN(Cc2coc(-c3cccs3)n2)C1` (stereo unspecified), for which the “% inhibition” value was 2%.
In the case of `CN(/C(=N\O)c1cccnc1Oc1ccc(F)cc1Cl)C1CCCCC1`, the “% inhibition” value came to 7%.
Take `O/N=C(/c1ccnc(Oc2ccc(F)c(Cl)c2)c1)N1CC=CCC1`: the “% inhibition” value worked out at 17%.
The value for `CC(C)(C)COc1ncccc1/C(=N/O)NCCN1CCOCC1` was 6%; that for `CC1CCCC(NCc2coc(-c3ccc(O)cc3)n2)C1C` (stereo unspecified) was -13%; that for `COc1ccc(CCN(C)Cc2coc(-c3ccc(C(F)(F)F)cc3)n2)cc1OC` was 7%.
With `CCN(/C(=N\O)c1ccc(C)nc1Oc1cccc(C(C)C)c1)C(C)C`, the “% inhibition” value came out at -4%.
The same measure for `CN(Cc1coc(-c2cccc3ccccc23)n1)C1CCCCC1`: 82%; for `O/N=C(\NC1CCCC1)c1ccc(Oc2c(F)c(F)cc(F)c2F)nc1`: 99%.
Regarding `CCCCN(C)Cc1coc(-c2ccc(OC)cc2)n1`, the “% inhibition” value was found to be 9%.
The value for `CCN(CC)CCCNCc1coc(-c2cccc(C)c2)n1` was 95%.
The same measure for `Cc1ccc(/C(=N/O)N(C)c2ccccc2)c(Oc2cccc(F)c2)n1`: 86%.
The value for `N#CCCN(Cc1coc(-c2ccc(Br)cc2)n1)CC1CCCO1` (stereo unspecified) was 11%.

The values are drawn from ChEMBL document CHEMBL1857833, “Screening and optimization of specific chemical series against human African Trypanosomiasis (HAT)”.
